Drawing on PubChem BioAssay (NCATS), this text covers Potency, outcome and activity, negative = inhibition for 12 compounds.

Experiment [1] deals with Zika virus NS2B-NS3 protease. Nature of the experiment: Primary screen GU AMC qHTS for Zika virus inhibitors (AID 1347154). Also: nearly all actives have a fitted effect of over 70% in size. Also: potency is read from the fitted curve at half-maximal effect. The method, boiled down:
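Unlinked Zika NS2B hydrophilic domain–NS3 protease complex at 25 nM in 10 mM Tris-HCl pH 8.0, 0.01% Tween 20, with an AMC peptide substrate. Fluorescence change (340/450 nm) over 15 min at room temperature, normalized to controls, fitted to 4-parameter Hill.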
A general note: In qHTS, concentration-response curves come from the screen itself.

Experiment [2] deals with Zika virus NS2B-NS3 protease (unlinked complex). The experiment can be described thus: Primary screen GU Rhodamine qHTS for Zika virus inhibitors: Unlinked NS2B-NS3 protease assay (AID 1347159). Also: % is scaled to controls: 0 for no effect and ±100 for the full control effect; nearly all actives have a fitted effect of over 60% in size. The method, boiled down:
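In dose–response format, inhibition of unlinked protease (25 nM) was measured with 1.5 microM bis-peptide Rhodamine110 substrate. Aprotinin served as the intraplate control.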

Experiment [3] concerns Zika virus NS2B-NS3 protease (linked construct). The experiment can be described thus: Primary screen NINDS Rhodamine qHTS for Zika virus inhibitors (AID 1347160). Also: nearly all actives have a fitted effect of over 55% in size. The conditions noted are these: outcome: dose series up to 57.1 µM unless noted. In outline:
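Each compound, titrated, sat 15 min with 25 nM linked protease before 1.5 microM Rhodamine110 substrate went in. Fluorescence gain over the next 15 min, in pH 8.0 Tris with Tween 20, gave Hill-fitted curves.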

Experiment [4] is described as follows: qHTS to identify inhibitors of the type 1 interferon - major histocompatibility complex class I in skeletal muscle: primary screen against the NCATS Pharmaceutical Collection (AID 1347407).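 Also: luminescence of HiBiT knocked into endogenous HLA-B as interferon-induced MHC class I level; % is scaled to controls: 0 for no effect and ±100 for the full control effect.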 In outline: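 Cells were seeded with 4 ng/ml IFN-beta, incubated 1 h, then dosed with compounds over eight 1:5 steps up to 46 uM final. After 24 h at 37 C, HiBiT lytic reagent was added and luminescence read after 10 min lysis in the dark.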

A short description of experiment [5]: qHTS for inhibitors of adenylyl cyclases using a fission yeast platform: a pilot screen against the NCATS LOPAC library (AID 1347410).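 Also: plate controls were DMSO vehicle for no effect and DPI positive control for full effect.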 The method, boiled down: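 Growth medium went into the plates first, then compounds were pinned (final up to 57 µM), then CHP2027 yeast were added. Plates were incubated overnight (18 h) at 30C in the dark, and GFP was measured by laser scanning cytometry.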

The target of experiment [6] is Protein phosphatase 1D (Homo sapiens) (UniProt O15297). The experiment can be described thus: RapidFire Mass Spectrometry qHTS Assay for Modulators of WT P53-Induced Phosphatase 1 (WIP1) (AID 1347424).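 Also: plate controls were DMSO wells for no effect and GSK830371 inhibitor control at 10 µM for full effect.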 In outline: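 RapidFire MS readout of dephosphorylated VEPPL-S-QETFS product, with 1 uM isotope-labelled peptide standard. Reaction: 10 nM WIP1, 2 uM phosphopeptide substrate, 5 min, room temperature, after 1 h compound preincubation; stopped with 0.5% formic acid.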
Protein phosphatase 1D (Homo sapiens), sequence (O15297 whole entry, looked up): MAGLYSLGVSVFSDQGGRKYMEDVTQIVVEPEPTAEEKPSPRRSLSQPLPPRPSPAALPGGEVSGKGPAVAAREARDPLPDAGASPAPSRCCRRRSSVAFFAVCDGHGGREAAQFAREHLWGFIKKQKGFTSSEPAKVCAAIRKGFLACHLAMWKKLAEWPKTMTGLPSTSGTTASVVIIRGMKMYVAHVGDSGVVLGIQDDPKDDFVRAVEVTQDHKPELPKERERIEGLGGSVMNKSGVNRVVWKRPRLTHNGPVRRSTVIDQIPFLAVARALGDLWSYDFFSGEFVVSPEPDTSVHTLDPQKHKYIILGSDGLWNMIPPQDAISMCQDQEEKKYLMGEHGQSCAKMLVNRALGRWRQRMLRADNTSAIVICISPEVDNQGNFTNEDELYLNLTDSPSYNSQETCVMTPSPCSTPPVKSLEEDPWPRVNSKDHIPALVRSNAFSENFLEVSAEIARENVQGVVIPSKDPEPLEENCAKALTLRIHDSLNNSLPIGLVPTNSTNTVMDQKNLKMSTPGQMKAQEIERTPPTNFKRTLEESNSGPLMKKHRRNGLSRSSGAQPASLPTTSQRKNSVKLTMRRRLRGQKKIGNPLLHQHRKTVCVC

Experiment [7] has the same target. Nature of the experiment: Rhodamine-PBP qHTS Assay for Modulators of WT P53-Induced Phosphatase 1 (WIP1) (AID 1347425). Also: % of control where 0% means no effect. In outline: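 WIP1 (5 nM final) was preincubated with compound for 1 hour at room temperature. It then dephosphorylated 10 uM VEPPL-pS-QETFS peptide in Tris-HCl pH 7.5 with 30 mM MgCl2. Released Pi was detected by 10 uM Rh-PBP fluorescence (ex 525/em 598 nm) read at 1-min intervals for 11 min, as delta f1 - f0.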

The nature of experiment [8]: Primary qHTS for inhibitors of La Crosse Virus (LACV) - induced cell death in SH-SY5Y cells (AID 1508616).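 Also: top concentration of the series differs between compounds; 0% = infected DMSO wells and 100% = uninfected DMSO wells; higher means more rescue of cells from virus-induced death.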 The method, boiled down: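 SH-SY5Y, 6000 cells/well; cpd via pin tool in DMSO; LACV 0.01 MOI; 6 d 37C 5% CO2; ATPLite, 5 min RT; luminescence normalized to ±virus DMSO controls.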
Experiment [9] in a line: qHTS to identify inhibitors of the type 1 interferon - major histocompatibility complex class I in skeletal muscle: primary screen against the NCATS Mechanism Interrogation Plate v5.0 (MIPE) Libary (AID 1347411). Also: nearly all actives have a fitted effect of over 65% in size. Also: potency is read from the fitted curve at half-maximal effect. The method, boiled down:
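Seed engineered human myoblasts (HLA-B HiBit) in medium without dexamethasone containing 4 ng/ml IFN-beta; after 1 hr add compound titrations (top 46 uM final). Incubate 24 hrs at 37 C, lyse 10 min with HiBiT reagent, read luminescence.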

Experiment [10] concerns the target Lysine-specific demethylase 5B (Homo sapiens) (UniProt Q9UGL1). Nature of the experiment: Optimization screen for KDM5B Histone Demethylases FDH coupled qHTS against the LOPAC library (AID 1347166). Also: 0% is about no effect. The following applies: KDM5B demethylation, FDH-coupled NADH fluorescence (FDH is formaldehyde dehydrogenase); at 57.5 µM (top of the series). In outline: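 KDM5BDeltaAP (200nM final) in 50mM HEPES pH 7.5, 0.01% Tween-20 was preincubated with compound for 10 min at room temperature. A substrate mix of 12.5uM H3K4Me3, 25uM a-ketoglutarate, ascorbate, Fe2+, NAD+ and formaldehyde dehydrogenase was then added. NADH fluorescence (340/450 nm) was read initially and after 30 min.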

A short description of experiment [11]: Validation qHTS assay for inhibitors of Activation Induced Cytidine Deaminase (AID): UDG Counterscreen signal (AID 1347427). Also: 0% is about no effect. In outline:
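Fluorescence at 560 nm excitation, 665 nm emission reports UDG signal after 250 mM NaOH (2x) addition and 30 min. Enzymes (AID 1 uM, UDG 2 U/mL, at 4/3x) preincubated 10 min with compound, then 4 h with 4x 250 nM DJC20/DJC23 substrate at room temperature.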

In experiment [12] the target is Single-stranded DNA cytosine deaminase (Homo sapiens) (UniProt Q9GZX7). Nature of the experiment: Validation qHTS assay for inhibitors of Activation Induced Cytidine Deaminase (AID): AID signal (AID 1347429). Also: % is scaled to controls: 0 for no effect and ±100 for the full control effect. The method, boiled down: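 Steps: dispense AID with UDG; pin-transfer compound up to 114 uM final; add DJC20/DJC23 substrate and hold 4 hr at room temperature; add NaOH, hold 30 min; read FRET signal (540/590 nm).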
Single-stranded DNA cytosine deaminase (Homo sapiens), sequence (Q9GZX7 whole entry, looked up): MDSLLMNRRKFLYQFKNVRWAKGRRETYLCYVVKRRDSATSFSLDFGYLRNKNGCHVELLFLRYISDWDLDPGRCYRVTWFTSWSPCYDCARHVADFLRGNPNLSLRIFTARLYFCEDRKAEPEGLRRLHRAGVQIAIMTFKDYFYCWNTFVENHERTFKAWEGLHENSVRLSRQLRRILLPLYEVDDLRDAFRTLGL

The nature of experiment [13]: Vero cells viability qHTS for Zika virus inhibitors (AID 1347167). Also: % is scaled to controls: 0 for no effect and ±100 for the full control effect. In outline:
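qHTS titration; 24-48 h compound exposure, 37 degrees C/5% CO2; DMEM, 4% FBS; CellTiter Glo ATP luminescence.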

Experiment [14] is described as follows: Confirmatory screen NINDS Rhodamine qHTS for Zika virus inhibitors (AID 1347161). Also: potency is read from the fitted curve at half-maximal effect; nearly all actives have a fitted effect of over 60% in size. The method, boiled down:
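Single-chain NS2B-NS3 protease, 25 nM, pH 8.0; compounds preincubated 15 min. Activity: Rhodamine110 release from 1.5 microM substrate over 15 min, room temperature, data fitted to 4-parameter Hill.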

Experiment [15] deals with Zika virus NS2B-NS3 protease (linked). The experiment can be described thus: 384 well plate NINDS AMC confirmatory qHTS for Zika virus inhibitors (AID 1347163). Also: potency is read from the fitted curve at half-maximal effect; nearly all actives have a fitted effect of over 50% in size. The following applies: Recombinant NS2B-NS3 protease, Ac-VKTGKR-AMC fluorescence. The method, boiled down:
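Fluorescence at 355/460 nm was read after 25 minutes of cleavage of 30 microM Ac-VKTGKR-AMC at room temperature, in the dark. Before substrate addition, compounds (up to 1 mM final) sat ~15 minutes with 5, 30 or 60 nM linked protease. Signals were normalized to no-enzyme and no-inhibitor wells.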

For experiment [16], the system named is Zika virus NS2B-NS3 protease (linked construct). The experiment can be described thus: 384 well plate NINDS Rhodamine confirmatory qHTS for Zika virus inhibitors (AID 1347164). Also: potency is read from the fitted curve at half-maximal effect; nearly all actives have a fitted effect of over 65% in size. The conditions noted are these: rhodamine-110 peptide substrate fluorescence. The method, boiled down: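 Compounds are incubated about 15 minutes with linked protease (5, 30 or 60 nM final). Rhodamine 110-tagged Ac-LKRR substrate (10 microM final) is added and fluorescence measured after 25 minutes.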

The nature of experiment [17]: Tertiary RLuc qRT-PCR qHTS assay for Zika virus inhibitors (AID 1347169). Also: potency is read from the fitted curve at half-maximal effect; nearly all actives have a fitted effect of over 55% in size. In outline:
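Orthogonal cell-based infection assay using recombinant ZIKV-RLuc (Cambodian) in Vero cells; compound added prior to virus at MOI 1-2. Incubation lasts 48-72 hrs at 37 degrees C before live-cell Renilla substrate is added and luminescence measured.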

Unmarked numbers belong to inactive results. Inconclusive results are not listed. Activity calls are given as the source filed them. Calls follow the shape of the dose curve; as a rule, active = well fitted curve in the direction sought with a large enough effect; inconclusive = small, poorly fitted or top-dose-only effect, or another doubt; inactive = no such curve, though single readings can be large; an effect the other way counts as inactive or inconclusive.

Lysine-specific demethylase 5B (Homo sapiens), sequence (Q9UGL1 whole entry, looked up): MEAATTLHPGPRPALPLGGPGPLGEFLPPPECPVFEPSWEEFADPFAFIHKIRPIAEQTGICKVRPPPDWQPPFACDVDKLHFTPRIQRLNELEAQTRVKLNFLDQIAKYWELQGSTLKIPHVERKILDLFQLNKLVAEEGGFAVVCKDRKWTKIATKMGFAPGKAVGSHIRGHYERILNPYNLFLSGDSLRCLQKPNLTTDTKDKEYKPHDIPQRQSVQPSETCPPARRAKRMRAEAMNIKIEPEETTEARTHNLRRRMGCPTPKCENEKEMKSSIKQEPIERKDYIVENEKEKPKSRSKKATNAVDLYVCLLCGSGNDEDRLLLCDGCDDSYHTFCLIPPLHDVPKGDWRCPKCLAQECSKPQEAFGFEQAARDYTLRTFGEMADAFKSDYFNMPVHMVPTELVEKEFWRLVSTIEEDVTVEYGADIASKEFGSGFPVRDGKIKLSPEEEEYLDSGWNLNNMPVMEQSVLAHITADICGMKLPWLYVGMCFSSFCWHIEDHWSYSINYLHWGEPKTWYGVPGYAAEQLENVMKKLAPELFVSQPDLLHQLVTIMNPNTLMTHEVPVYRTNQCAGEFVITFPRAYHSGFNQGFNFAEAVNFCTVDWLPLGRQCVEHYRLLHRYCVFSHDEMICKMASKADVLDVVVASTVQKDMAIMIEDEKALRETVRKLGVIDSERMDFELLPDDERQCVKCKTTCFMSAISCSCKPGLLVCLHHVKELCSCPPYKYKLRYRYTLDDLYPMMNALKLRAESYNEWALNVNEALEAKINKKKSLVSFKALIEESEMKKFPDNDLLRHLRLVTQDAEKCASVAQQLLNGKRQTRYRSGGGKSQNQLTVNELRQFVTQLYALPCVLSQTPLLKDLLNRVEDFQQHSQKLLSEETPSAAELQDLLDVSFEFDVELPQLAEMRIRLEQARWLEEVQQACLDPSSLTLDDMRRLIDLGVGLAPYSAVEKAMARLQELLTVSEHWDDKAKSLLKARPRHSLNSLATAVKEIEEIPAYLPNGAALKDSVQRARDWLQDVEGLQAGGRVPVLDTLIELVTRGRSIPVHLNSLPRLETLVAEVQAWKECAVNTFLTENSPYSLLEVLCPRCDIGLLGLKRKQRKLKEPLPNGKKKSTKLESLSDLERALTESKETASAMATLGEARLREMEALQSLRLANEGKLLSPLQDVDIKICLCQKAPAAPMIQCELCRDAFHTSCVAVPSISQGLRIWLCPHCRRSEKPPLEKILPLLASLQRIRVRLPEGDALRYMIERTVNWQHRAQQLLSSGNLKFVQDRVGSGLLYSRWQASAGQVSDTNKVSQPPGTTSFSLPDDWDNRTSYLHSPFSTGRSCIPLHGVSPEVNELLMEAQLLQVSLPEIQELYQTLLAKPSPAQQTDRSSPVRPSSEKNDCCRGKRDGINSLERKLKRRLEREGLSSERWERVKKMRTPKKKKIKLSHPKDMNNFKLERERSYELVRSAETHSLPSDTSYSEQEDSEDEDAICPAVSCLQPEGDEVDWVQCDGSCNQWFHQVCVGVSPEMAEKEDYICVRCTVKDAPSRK

As to `CNS(=O)(=O)CCc1ccc2[nH]cc(C3CCN(C)CC3)c2c1`, the Potency result in experiment [1], in experiment [2], in experiment [4] and in experiment [8] was “inactive” in each case. The result in [3], in experiment [5], in experiment [6] and in experiment [7] was inactive.
Regarding `COc1cc2c(Nc3ccc(Br)cc3F)ncnc2cc1OCC1CCN(C)CC1`, the Potency entry in experiment [1], in experiment [2] and in [4] was “inactive” throughout. Besides, the outcome in experiment [3] and in [7] was inactive.
As for `CC1=NN(c2ccccc2)C(=O)C1`, the Potency result in [1], in experiment [4], in [9] and in experiment [8] was “inactive” each time. Moreover, the compound was called inactive in experiment [3], in experiment [6] and in experiment [7].
`CCN1CCCC1CNC(=O)c1cc(S(N)(=O)=O)ccc1OC` (centres undefined): the Potency entry in experiment [1] and in experiment [8] was “inactive” throughout. The activity, negative = inhibition in [10] is 2.22%. Further, the call in experiment [5], in [11] and in experiment [12] was inactive.
Regarding `O=C(NCC1CN(c2ccc(N3CCOCC3=O)cc2)C(=O)O1)c1ccc(Cl)s1` (centres undefined), the Potency result in [1], in experiment [2], in experiment [4] and in [9] was “inactive” throughout. Further, the compound was called inactive in experiment [3], in experiment [6] and in experiment [7].
In the case of `N[C@@H](Cc1ccc(O)c(O)c1)C(=O)O`, the Potency in [1] was 27.1 µM (active). Also, the activity, negative = inhibition in experiment [10] is 0.726%.
`COc1cc2ncnc(Nc3cccc(Cl)c3)c2cc1OC`: the Potency result in [1], in experiment [2] and in experiment [8] was “inactive” in each case. Further, the outcome in experiment [3], in experiment [5], in experiment [11] and in experiment [12] was inactive. Besides, the Potency in experiment [9] is 29.4 µM (active).
For `CC(C(=O)O)c1ccc2c(c1)CC(=O)c1ccccc1S2` (centres undefined), the Potency result in experiment [1], in [2], in experiment [4] and in [8] was “inactive” throughout. Further, the compound was called inactive in [3] and in experiment [7].
For the compound `OCc1ccc(-c2nn(Cc3ccccc3)c3ccccc23)o1`, in experiment [1], the Potency was 30.4 µM (active). Moreover, the Potency result in experiment [13] and in experiment [8] was “inactive” in each case. Further, the outcome in experiment [5], in [11] and in experiment [12] was inactive.
As to `O=C(O)c1ccc(-n2nc(-c3ccccc3O)nc2-c2ccccc2O)cc1`, the Potency entry in experiment [1], in experiment [13], in experiment [4] and in [8] was “inactive” in each case. Besides, the Potency in experiment [14] was 11 µM (active); in [15], 112 µM (active); in experiment [16] it was 35.5 µM (active); in experiment [17] it was 13.1 µM (active). Moreover, the compound was called inactive in experiment [6] and in experiment [7].
As to `Cc1nnc(C(=O)NC(C)(C)c2nc(C(=O)NCc3ccc(F)cc3)c(O)c(=O)n2C)o1`, the Potency result in experiment [1], in experiment [2], in experiment [4], in [9] and in experiment [8] was “inactive” throughout. Also, the compound was called inactive in experiment [3], in experiment [6] and in [7].
Regarding `CC1CC2C3CCC4=CC(=O)C=C[C@]4(C)[C@@]3(F)[C@@H](O)C[C@]2(C)[C@@]1(O)C(=O)CO` (some centres undefined), the Potency entry in experiment [1] and in experiment [8] was “inactive” in each case. Further, the activity, negative = inhibition in [10] was -6.72%. The compound was called inactive in [5], in experiment [11] and in [12].
